# Measured values from the supplement of paper PMC6555819.
# System: VDR:RXRa (NR concentration 270 nM, RXRa partner concentration 90 nM)
# Assay: PBM binding z-score (relative to random genomic background probes); higher = stronger binding; sequences stand for … in GC…GCGATTGACAGCGTAGAATGAAGG
# Method: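 Protein-binding microarray (Agilent 4x180K custom design, double-stranded 60-nt probes: 5' GC cap, 34-nt variable region, 24-nt constant primer region; full probe sequence given). Purified or IVT nuclear receptor:RXRα heterodimers (3:1 NR:RXRα, mostly 270:90 nM) or homodimers were incubated for 1 h in PBS with 2% milk and no ligand, then detected with Alexa488 antibodies. Fluorescence from o1-orientation probes (~5 replicates averaged) was converted to z-scores against 500 random hg19 background probes. Variable regions are seed direct-repeat (DR0–DR5) sites, all their single-nucleotide variants and half-site ablations.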
row,Sequence,PBM binding z-score
1,ATCCAAAGGTCGAAGGTGAGTATACCCACCCGAA,3.15
2,TCATATAGGCAAAAGGTGAAAGTCGGTGTGGTAA,1.05
3,TCTTGTAAATCAGCAGGTTAAGAAAGCTGGCCAA,0.539
4,CCTGCTAGGTCATGATCAGCTAATCTACAGTATG,1.41
5,GCTAGTTGGTCAGTAAAAGGACACACACCGGTCG,-0.213
6,CGTCCAAGGTCAATGCTAGGTAAGTGAAAGCATT,3.62
7,TTACCAAGGTGAAAGGTCGTTCATGCACGCCTTG,3.53
8,ATCTCTAGGTAAGACTCAGTTCCGTGAAGAACGC,0.121
9,TCACATAGGTAAAAGGTGAAAGTCGGTGTGGTAA,1.8
10,ACTATTAGTTGAGACGGGGGCAACCGATAGGTTG,2.71
11,AGAACGAGGGCACGATGAGTTGATAGCAGAGTAG,2.32
12,CCTACTGGGCCAAAAGTCATTGATTCCAATGCTC,-0.0662
13,GATACAGGGTCAGCTAGAAGCCAGAGTATGGAAA,2.11
14,CAAACTAGGTCAAAGGTCAAAGTCGAGCCAACCA,6.72
15,CGAGCGAGGGCATGAGTTGATAGCAAATGCCGAT,1.3
16,TCTAGCAGGTCAGAGGGTCACTCAAGAGGTACGG,4
17,CAAACTAGGTCAAAGGTCAAAGGCGAGCCAACCA,6.82
18,CGAACGATGGCATGAGTTGATAGCAAATGCCGAT,-0.111
19,TCATATAGGTAAATGATAGGTGAAAGTCCGATCT,1.15
20,GGTACGAGGGCATTCGAGTTGATAGCATGGCGAT,3.71

row,Sequence,PBM binding z-score
1,CCTAGTTGGTCAAGGTCACACTCGCTATAGGTAC,3.99
2,TCTTGTAGATCAAGCAGGTAAAGAAAGCCTGAGT,0.212
3,ATCTCTAGGTAACACGTTCAGTGAAAGAGAGGAC,0.339
4,CCTTACGGGTCACCCCAGGTTATAGCATCGGAGT,4.91
5,TCTCGGAGGACACGAAAGGTCAGAGCGCGACATC,3.45
6,TTACCAAGGTAAAGGTCGTTGATCCCTCTGTAGA,2.34
7,TCTATTAGATGATTAGGGCAACCGAAACAGCGGA,0.44
8,ACAGACAGGTGATGAAGCTAACTCAGGCTATCAT,-0.278
9,GCTTATAGGTAATACAAGGTGAAAGTCCGATTGT,0.401
10,GGTGCTAGGTCAACTGATGGTCAGCTAAAGCTCG,1.89
11,ACATACAGGTGATGAAGGTAACTCAGGCTATCAT,0.555
12,CGAACTAGGTCATTCAGGACAGTGAATACATTGA,4.46
13,ATCTCTAGGTAAAATTTCAGTGAATCCCGAGGAT,0.166
14,AAAACAGGGTCACTAGGCCAGAGTAGGTACGAAT,4.38
15,CCCAGCAGGCCAGGGTCACTCAAGCATTTCGCTT,2.42
16,CCTAGCAGGCTAGGGTCACTCAAGCATTTCGCTT,2.72
17,ACAGACAGGTGATGAAGTTAACTCAGGCTATCAT,0.117
18,GCTAGTTGGTCAGTAAAAGGTTACACACCGGTCG,0.877
19,CCGAGTAGGTTATGGGGCATTAAGGCAACGGTGA,0.259
20,GCGACTGGGGCAAATCAGGTTACCATAAGGTTGG,0.324
